KB-3-1 cytotox: qHTS assay for MDR1-selective chemotherapeutics: Primary screen using the parental adenocarcinoma cell KB-3-1 | hit rate 1.4% among 400,000 | KB-3-1 viability, CellTiter-Glo ATP luminescence, 72 h | Potency, µM (doses to about 46.1 µM), usual class: cytotoxic; also: nearly all actives have a fitted effect of over 60% in size
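Parental KB-3-1 viability, qHTS format: 72 h compound exposure, 37 °C; CellTiter-Glo; media-only wells and DMSO plates as controls; concentration-effect fits on corrected data.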
HT1080NT lethal: qHTS for induction of synthetic lethality in tumor cells producing 2HG: qHTS for the HT-1080-NT fibrosarcoma cell line | HT-1080-NT fibrosarcoma viability, CellTiter-Glo ATP luminescence, 48 h | Potency, µM (highest dose often 46.1 µM), actives largely listed as cytotoxic | hit rate 1.6% among 360,000;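 also: NT is the 2HG producing partner of a matched IDH1 knockdown line; nearly all actives have a fitted effect of over 55% in size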
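A 48-hour cytotoxicity screen used HT-1080-NT cells plated 2 hours before compound delivery. ATP-based CellTiter-Glo luminescence measured viability, normalized to DMSO and no-cell controls.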
MCF10A rerep: A quantitative high throughput screen for small molecules that induce DNA re-replication in MCF 10a normal breast cells; Potency, µM (doses to about 46.1 µM), actives largely listed as activators; hit rate 2.9% among 350,000; MCF 10A DNA re-replication, Hoechst nuclear intensity, 48 h; also: nearly all actives have a fitted effect of over 50% in size
SW480 rereplic: A quantitative high throughput screen for small molecules that induce DNA re-replication in SW480 colon adenocarcinoma cells; SW480 DNA re-replication, Hoechst DNA content imaging, 48 h; Potency, µM (highest dose often 46.1 µM), most hits filed as activators; hit rate 1.8% among 340,000; AID 624297, 2012; also: nearly all actives have a fitted effect of over 55% in size
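250 cells/well; 23 nL cpd via pin tool; 48 hr, 37 C, 5% CO2; Hoechst 40 min; imager read of total nuclear intensity, ex 405/em 500-530 nm.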
KB-V1 MDR tox: qHTS assay for MDR1-selective chemotherapeutics: Primary screen using the drug-selected MDR subline cells KB-V1; KB-V1 MDR cells viability, CellTiter-Glo, 72 h; AID 1347076, 2019; Potency, µM (series often up to 46.1 µM), usual class: cytotoxic; hit rate 3.4% among 400,000; also: nearly all actives have a fitted effect of over 60% in size
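qHTS viability screen in drug-selected KB-V1 MDR cells: 72 h compound treatment at 37 degrees C, ATP luminescence end point.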
HT1080 IDH1KD tx: qHTS for induction of synthetic lethality in tumor cells producing 2HG: qHTS for the HT-1080-IDH1KD cell line. HT-1080 IDH1 knockdown viability, ATP luminescence, 48 h. Potency, µM (titrated, usually from 46.1 µM), usual class: cytotoxic. hit rate 2% among 360,000. AID 686971, 2013
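% activity derives from luminescence (CellTiter-Glo), normalised to DMSO and no-cell wells. HT-1080-IDH1KD cells, 750/well, had 48 h compound exposure at 37 °C.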
Hits are given with their value; i = inactive; ? = inconclusive; nt = no result given; [ ] = dose if it differs, or a comment. Compounds with a hit are over-represented: about 7.9% of the library has one in this group of screens. Calls follow the shape of the dose curve; as a rule, active = well fitted curve in the direction sought with a large enough effect; inconclusive = small, poorly fitted or top-dose-only effect, or another doubt; inactive = no such curve, though single readings can be large; an effect the other way counts as inactive or inconclusive.

SMILES	KB-3-1 cytotox	HT1080NT lethal	MCF10A rerep	SW480 rereplic	KB-V1 MDR tox	HT1080 IDH1KD tx
Cc1ccccc1-c1nc(S(=O)(=O)c2ccc(Cl)cc2)c(NCCN2CCOCC2)o1	i	i	20.6µM	?	i	?
Cc1ccc2oc(C(F)(F)C(F)F)cc(=O)c2c1	?	i	i	i	i	i
Cc1ccc2cccc(NC(=O)C(C)(C)Oc3ccc(Br)cc3)c2n1	i	nt	nt	nt	i	nt
CCCCC[C@H](O)/C=C\[C@@H]1[C@H](O)CC(=O)[C@@H]1CCCCCCC(=O)O	nt	nt	i	i	nt	nt
COCc1cc(C)nc2sc(C(=O)Nc3ccccc3Br)c(N)c12	i	i	?	1.8µM	i	i
O=C(NCc1cccc(C(F)(F)F)c1)c1cc(Cl)ccc1Cl	i	i	i	10.3µM	i	i
Cc1ccc2c(c1)c(=O)c(C(=O)c1ccc3c(c1)OCO3)cn2Cc1cccc(F)c1	i	nt	nt	nt	i	nt
O=C(NCC[C@H]1CC[C@@H](NC(=O)C2CCOCC2)[C@@H](CO)O1)Nc1ccc(Cl)cc1	i	i	nt	nt	i	i
CC(C)NC(=O)Nc1ccc2c(c1)C(=O)N([C@H](C)CO)C[C@H](C)[C@@H](CN(C)Cc1ccc(C(F)(F)F)cc1)OCCCC[C@H](C)O2	?	i	nt	nt	i	i
CNC(=O)C[C@@H](N)C(=O)N[C@@H](C(=O)N[C@@H]1C(=O)N2[C@@H]1SC(C)(C)[C@@H]2C(=O)O)c1ccc(O)cc1	nt	nt	i	i	nt	nt
Cc1cccc(N2CCN(C(=O)c3cc(C)oc3C)CC2C)c1 (stereo not given)	18µM	i	?	i	15µM	i
Cc1ccc(C(C)C)cc1OCCCCN1CCCC1	i	i	?	i	20.6µM	i
O=c1oc2ccccc2cc1-c1nc2ccccc2o1	i	i	i	i	i	i
Cc1ccccc1C(=O)NCCCCc1ccccc1	i	i	i	i	i	i
CCN1CCN(C2=C(NS(=O)(=O)c3ccccc3)C(=O)c3ccccc3C2=O)CC1	?	i	?	18µM	?	i
Cc1ccc(C(=O)N2CCN(c3ccc(NC(=S)NC(=O)c4cccs4)cc3)CC2)cc1	?	i	?	10µM	i	i
O=C(CSc1nc(C2CC2)nc2sc3c(c12)CCCC3)NCc1ccco1	i	i	16.4µM	i	i	i
C/C(=N\NC(=O)Cc1c[nH]c2ccccc12)c1ccc2ccccc2c1	i	?	?	i	?	16.4µM
CC(C)OCCCNC(=O)CN1C(=O)c2ccccc2Sc2ncccc21	i	nt	nt	nt	i	nt
COc1cc(C#Cc2c(-c3ccccc3)n(C)c3ccccc23)cc(OC)c1	i	i	?	i	i	i
COc1ccc(Nc2nc3ccccc3c3nnc(C)n23)cc1Cl	i	nt	nt	nt	i	nt
COC(=O)CSc1nnc(-c2ccccn2)n1Cc1ccco1	i	i	i	i	i	i
OB(O)c1ccc(Cl)s1	i	nt	nt	nt	i	nt
COc1cc2c(cc1NCc1ccc3c(c1)OCO3)oc1ccccc12	?	i	i	i	i	i
O=C(Cn1c(=O)n(CC2CCC(C(=O)NCCc3ccccc3)CC2)c(=O)c2ccccc21)Nc1ccccc1 (stereo not given)	i	nt	nt	nt	i	nt
SMILES	KB-3-1 cytotox	HT1080NT lethal	MCF10A rerep	SW480 rereplic	KB-V1 MDR tox	HT1080 IDH1KD tx
COc1ccc(C2(N3CCN(c4cccc(C)c4C)CC3)C(=O)c3ccccc3C2=O)cc1	i	nt	nt	nt	i	nt
Cc1ccc(N/C=C(\C2OC(=O)c3ccccc32)[N+](=O)[O-])c(C)c1 (stereo not given)	i	i	i	i	i	i
CCOCCCNC(=O)c1cc2c(=O)n(CC)c3ccccc3c2s1	?	?	23µM	?	i	i
COc1cc2nc(Cl)nc(NC(C)C)c2cc1OC	nt	i	nt	nt	nt	i
Cn1c(=O)n(C)c2cc(N3CCCCC3)c(NC(=O)c3ccc(Cl)cc3)cc21	i	nt	nt	nt	?	nt
CCN(CC(=O)Nc1cccc(S(=O)(=O)N(C)c2ccccc2)c1)Cc1cccs1	?	i	i	i	4.61µM	i
O=C(NCc1ccc(Cl)cc1)C1CCCN(c2ncnc3onc(-c4ccc(F)cc4)c23)C1 (stereo not given)	i	nt	nt	nt	i	nt
CC1CCC(NC(=O)C2CCN(c3nc4ccccc4s3)CC2)CC1 (stereo not given)	?	i	i	i	7.31µM	i
COc1ccc(C#Cc2ccc3c(=O)c4ccccc4n(C)c3c2)cc1	i	i	?	?	i	i
Cc1ccc(NNC(=O)c2ccno2)cc1Cl	i	?	i	i	i	3.66µM
O=C(CSc1ccc(-c2ccco2)nn1)Nc1ccc(F)cc1	i	i	i	i	10.3µM	i
O=C(CC(C(=O)O)c1ccc(Cl)cc1)c1ccccc1 (stereo not given)	i	i	i	i	i	i
CC(C)(C)n1nnnc1C(c1cccs1)N(Cc1ccccc1)Cc1cccnc1 (stereo not given)	?	i	i	i[9.22 µM]	?	i
O=C(Nc1ccc2nc3n(c(=O)c2c1)CCCC3)c1cccc([N+](=O)[O-])c1	i	i	i	i	?	i
Cc1ccc(-n2ncc3c(NCCCn4ccnc4)ncnc32)cc1	i	nt	nt	nt	i	nt
CC(C)c1ccccc1OCC(=O)NCC(c1cccs1)N1CCOCC1 (stereo not given)	i	i	i	i	18.4µM	i
O=Cc1ccc(Sc2nnc(-c3ccccc3)o2)c([N+](=O)[O-])c1	?	?	2.9µM	?	?	i
COc1ccc(C(C)=O)cc1CSc1nnnn1-c1ccc(O)cc1	i	i	i	i	?	i
COc1cccc(C(C)(O)c2nc(-c3cc(F)cc(F)c3)cs2)c1 (stereo not given)	i	23.1µM	nt	nt	i	?
Cc1cccc(NC(=O)Cn2nnc3sc4c(c3c2=O)CC(C)(C)OC4)c1	i	i	i	i	i	i
Nc1nc(-c2ccccc2)c(N=Nc2cccc3ccccc23)s1	?	?	?	?	?	21µM
COC(=O)c1ccccc1COc1cccn2c(N(C)CC3CC3)c(C)nc12	?	?	nt	nt	15µM	?
CCOC(=O)c1cnc(SCc2nc(N)nc(Nc3ccc(C)cc3)n2)nc1N	?	?	10.3µM	?	?	?
CS(=O)(=O)N1CCC(C(=O)Nc2ccc(Oc3ccccc3)cc2)CC1	i	i	9.2µM	16µM	?	i

Compound activity as filed in PubChem.
